A selection: hits, their analogues and other compounds. The true share with any hit is near 2.4%.
D2 ag-1: D2 dopamine receptor (human) agonism | HEK293 T-REx D2 cells, calcium flux agonist mode | activation, % at 2 µM | hit rate 0.53% among 340,000 | AID 485358;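 active means activation over 3 SD above normal in the single-dose calcium agonist read, cut at about 30% in these data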
Target sequence (P14416 whole entry, looked up): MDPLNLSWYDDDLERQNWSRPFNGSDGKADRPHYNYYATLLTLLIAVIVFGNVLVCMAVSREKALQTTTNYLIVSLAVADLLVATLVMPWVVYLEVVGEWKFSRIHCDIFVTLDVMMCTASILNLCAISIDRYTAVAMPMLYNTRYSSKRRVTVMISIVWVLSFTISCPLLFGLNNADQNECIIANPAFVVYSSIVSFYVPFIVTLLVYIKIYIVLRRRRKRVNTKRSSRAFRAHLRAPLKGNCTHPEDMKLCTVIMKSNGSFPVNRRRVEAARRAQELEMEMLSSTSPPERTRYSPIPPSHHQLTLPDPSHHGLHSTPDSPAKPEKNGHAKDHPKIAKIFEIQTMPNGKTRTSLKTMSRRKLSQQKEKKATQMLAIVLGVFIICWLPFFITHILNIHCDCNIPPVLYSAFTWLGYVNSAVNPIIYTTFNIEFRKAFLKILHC
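Agonism scored from kinetic calcium signal (1 read/sec, 180 s) following compound pin transfer, after a 10 s baseline. Cells: HEK293 Trex line expressing inducible D2 receptor coupled to calcium, dye-loaded after overnight culture at 30 C.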
D2 ag-2: activates the human D2 dopamine receptor. P14416. DiscoveRx PathHunter D2 beta-arrestin, luminescence, 90 min; 100% = 57 uM dopamine signal. activation, % (concentration not given with the values). hit rate 0.084% among 360,000; in the data active means activation above about 40%
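Agonist mode: compounds alone added to overnight-plated D2 PathHunter cells for 90 min at 37 C, with 57 uM final dopamine (EC100) defining full response. Beta-arrestin recruitment detected by chemiluminescent reagent, read after 1 h at ambient temperature.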
D2 PAM-1: positive allosteric modulators of human D2 dopamine receptor; P14416; HEK293 T-REx D2, calcium flux, EC20 dopamine potentiation; potentiation, % at 10 µM; hit rate 0.34% among 340,000; AID 485347;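 active means potentiation over 3 SD above the plate norm, cut at about 30% in these data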
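Calcium flux readout, no-wash dye, 1 read/s. Inducible HEK293 Trex D2 line, overnight 30 C. Compound alone 180 s (agonist flags), then EC20 dopamine, another 180 s to score potentiation.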
D2 antag: antagonists of human D2 dopamine receptor. hit rate 2% among 340,000. HEK293 TREx D2 cells, calcium flux, dopamine EC80. AID 485344. inhibition, % at 10 µM. P14416; in the data active means inhibition above about 30%; inactive means below that, where a call was filed
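Overnight-induced (tetracycline, 30 C) HEK293 T-REx cells carrying force-coupled D2 receive a no-wash calcium dye, then compound, then EC80 dopamine at 180 s; signals are read kinetically throughout.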
D2 PAM-2: human D2 receptor positive allosteric modulation; hit rate 0.23% among 360,000; potentiation, % (test concentration not listed); DiscoveRx D2 beta-arrestin cells, luminescence, 90 min; 100% = 57 uM dopamine signal; in the data active means potentiation above about 50%
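PathHunter D2 cells, attached overnight at 37 deg C, received compound in DMSO plus dopamine at EC20 (50 nM final) for 90 min at 37 deg C. Beta-arrestin recruitment was read as luminescence after 1 h with detection reagent at ambient temperature.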
Each line names hits and unclear results; the compound was inactive in the other large screens.

Cc1ccc(-n2c(/C=C/c3cccs3)nc3ccccc3c2=O)cc1C	none (no result: D2 ag-1, D2 ag-2, D2 antag, D2 PAM-2)
CC1(C)OC(c2ccccc2)=C/C(=C/C=C2C(=O)NC(=S)NC2=O)O1	D2 antag 63.0
O=C(COc1cccc(Cl)c1)N1CCN(CCc2ccncc2)CC1	none (no result: D2 ag-2, D2 antag, D2 PAM-2)
O=C1C=C(N2CC2)c2ccccc2C1=O	D2 ag-2 50.8 (no result: D2 ag-1, D2 PAM-1, D2 antag)
COc1ccc(-c2nn3c(=O)cc(CN4CCN(C(=O)COc5ccc(F)cc5)CC4)nc3s2)cc1	none (no result: D2 ag-2, D2 antag, D2 PAM-2)
CCCC1=Nc2cc(C(=O)NC3CCC(C)CC3)ccc2Sc2ccccc21 (stereo not given)	none (no result: D2 ag-1, D2 ag-2, D2 antag, D2 PAM-2)
CC(C)c1ccc(OCC(=O)N2CCN(CCc3ccncc3)CC2)cc1	none (no result: D2 ag-2, D2 antag, D2 PAM-2)
N#Cc1cccc(NC(=O)CSc2nc3c(cc2C#N)N2CCC3CC2)c1	none (no result: D2 ag-2, D2 antag, D2 PAM-2)
Oc1cc2c(cc1CN1CCN(c3ccc(F)cc3)CC1)OCO2	D2 antag 57.8
c1ccc(CCCN2CCN(CCOC(c3ccccc3)c3ccccc3)CC2)cc1	none (no result: D2 ag-1, D2 PAM-1, D2 antag)
O=C(CCCN1CCC(n2c(=O)[nH]c3ccccc32)CC1)c1ccc(F)cc1	D2 antag 76.6
Cc1oc2cc3oc(=O)c(CCC(=O)N4CCCCC4)c(C)c3cc2c1C	none (no result: D2 ag-1, D2 ag-2, D2 antag, D2 PAM-2)
O=[N+]([O-])c1ccc(N2CCCCC2)c2ncccc12	none
CC(C)OCC(O)CN1CC2C[C@@H](C1)Cn1c2cccc1=O (stereo not given in full)	D2 antag 41.7
N#Cc1cc2c(nc1SCC(=O)Nc1ccc(OC(F)(F)F)cc1)C1CCN2CC1	none (no result: D2 ag-2, D2 antag, D2 PAM-2)
CCOC(=O)c1ccc(N2C(=O)CC(N3CC=C(c4ccc(F)cc4)CC3)C2=O)cc1 (stereo not given)	none
Clc1ccc2c(c1)C(c1ccccc1Cl)=NCc1nnc(N3CCN(CCSc4ccccc4)CC3)n1-2	none
COc1ccc(-n2c(/C=C\c3ccccc3F)nc3ccccc3c2=O)c(OC)c1	none (no result: D2 ag-1, D2 ag-2, D2 antag, D2 PAM-2)
COc1c(C)cc(C(=O)C2CCCN(Cc3cccc(C)n3)C2)cc1C (stereo not given)	D2 ag-1 38
COC(=O)C1=C(c2cc3ccccc3s2)C[C@@H]2CC[C@H]1N2C(=O)NC1CC1	none (no result: D2 ag-1, D2 PAM-1, D2 antag)
FC(F)(F)c1ccc2c(c1)N(CCCN1CCN(CCCl)CC1)c1ccccc1S2	D2 antag 75.4
c1ccc2cc(CC3=NCCN3)ccc2c1	none
COC(=O)C1=CCCN(C)C1	D2 ag-1 31.5
Oc1ccc(Cl)cc1CN1CCN(Cc2ccccc2)CC1	D2 antag 31.9
O=c1[nH]c2ccccc2n1C1CCN(C(c2cc3ccccc3o2)c2nnnn2Cc2ccccc2)CC1 (stereo not given)	D2 PAM-2 58.3 (no result: D2 ag-1, D2 PAM-1, D2 antag)
CCCN1CCCC(C(=O)c2cc(C)c(OC)c(C)c2)C1 (stereo not given)	D2 antag 86
Oc1cc2c(cc1CN1CCN(c3ccccc3)CC1)CCC2	D2 antag 72.9
COC(=O)C1=C(c2ccc(C(C)=O)cc2)C[C@@H]2CC[C@H]1N2C	none
NCCc1c[nH]c2ccc(F)cc12	D2 antag 94.7 (no result: D2 ag-2, D2 PAM-2)
Fc1ccc(CN2CCN(c3ccc(Cl)cc3)CC2)cc1	none
COC(=O)c1ccc(NC(=O)c2cccn(Cc3ccccc3C)c2=O)cc1	none (no result: D2 ag-2, D2 antag, D2 PAM-2)
CCN(CC)P(=O)(c1n(CC)cc[n+]1CC)N(CC)CC	D2 PAM-1 31.5
COC(=O)c1ccc(CN2CCN(Cc3ccccc3)CC2)cc1	none
Cc1cc(O)c(CN2CCN(c3ccccc3)CC2)cc1C	D2 antag 49.3
O=[N+]([O-])c1ccc(N2CCCCCC2)c2nonc12	D2 ag-1 84.7
CC1CN=C(NCc2ccncc2)S1 (stereo not given)	none
CN1CC[C@]2(c3cccc(O)c3)Cc3nc4ccccc4cc3C[C@H]2C1	D2 antag 40.5 (no result: D2 ag-2, D2 PAM-2)
O=S1(=O)N(CCN2CC=C(c3c[nH]c4cc(F)ccc34)CC2)c2cccc3c2N1CCC3	D2 antag 63.7
CC(=O)O[C@@]12CO[C@@H]1C[C@H](OC1OCC(O)C(O)C1O)[C@@]1(C)C(=O)[C@H](O)C3=C(C)[C@@H](OC(=O)[C@H](O)[C@@H](NC(=O)c4ccccc4)c4ccccc4)C[C@@](O)([C@@H](OC(=O)c4ccccc4)C12)C3(C)C (stereo not given in full)	D2 antag 37.5
CCCCN(Cc1ccccc1)C1CCN(CCc2ccccc2)CC1	D2 antag 55.8
Cc1ccc(O)c(CN2CCN(c3ccccc3)CC2)c1	D2 antag 38.4
CC(=O)NCCc1c[nH]c2ccccc12	none
CN1/C(=C\C=C2C(=O)NC(=S)NC2=O)C(C)(C)c2ccccc21	D2 ag-1 127.6, D2 antag 30.6
O=c1c2ccccc2nc(-c2ccco2)n1-c1nccs1	D2 antag 30.2
O=c1c2ccccc2nc(/C=C\c2cccc(Br)c2)n1-c1ccc(O)cc1	none (no result: D2 ag-2, D2 antag, D2 PAM-2)
COc1cccc(-c2nn3c(=O)cc(CN4CCN(C(=O)COc5ccccc5C)CC4)nc3s2)c1	none (no result: D2 ag-1, D2 ag-2, D2 antag, D2 PAM-2)
COC(=O)C1=C(c2ccccc2OCc2ccccc2)C[C@@H]2CC[C@H]1N2C(=O)NC1CCN(Cc2ccccc2)CC1	D2 antag 59.5
CN(CCc1nnc(N)s1)[N+](=O)[O-]	D2 antag 47.6
Cc1cccc(Cn2cccc(C(=O)Nc3cc(C)on3)c2=O)c1	none (no result: D2 ag-2, D2 antag, D2 PAM-2)
Cc1[nH]c2ccccc2c1CN1CCCCC1	none (no result: D2 ag-1, D2 PAM-1, D2 antag)
CCCCCCN1CCN(c2ccc(Cl)cc2)CC1	D2 antag 50.9
CSCCC(c1nnnn1-c1ccc2c(c1)OCCO2)N1CCC(n2c(=O)[nH]c3ccccc32)CC1 (stereo not given)	D2 PAM-2 65.0 (no result: D2 ag-1, D2 PAM-1, D2 antag)
NCCc1c[nH]c2ccccc12	none
COc1ccc(NC(=O)c2cccn(Cc3ccc(Cl)cc3)c2=O)c(OC)c1	none (no result: D2 ag-2, D2 PAM-1, D2 antag, D2 PAM-2)
CCNc1cc(N2CCNCC2)ccc1[N+](=O)[O-]	D2 antag 35.3 (no result: D2 ag-2, D2 PAM-2)
CC1CN=C(NCc2ccc(F)cc2)S1 (stereo not given)	D2 ag-1 37.3
COC(=O)C1=C(c2ccc(C(C)=O)cc2)C[C@@H]2CC[C@H]1N2C(=O)NC(C)C	D2 antag 52.2
N#CC1(c2ccccc2)CCN(C2CC(=O)N(c3ccc(F)cc3)C2=O)CC1 (stereo not given)	D2 PAM-1 30.9
Cc1cccc(CN2CCN(c3ccc(Cl)cc3)CC2)c1	D2 antag 34.3
NNCc1cccc(O)c1	none
Cc1cc(C)c(NC2=NCCCS2)c(C)c1	D2 PAM-1 50.3
Cc1ccc2c(c1)C(Cc1nc3ccccc3c(=O)n1-c1ccc(Br)cc1)C(=O)N2 (stereo not given)	none (no result: D2 ag-1, D2 ag-2, D2 antag, D2 PAM-2)
O=C1NC(=S)NC(=O)C1=Cc1cccc2cc3ccccc3cc12	none
CN1CC(C(=O)c2ccc(F)cc2)C(c2ccc(F)cc2)C1 (stereo not given)	D2 antag 99.9
Cc1cc(NCCN)nc2ccccc12	D2 antag 57.8
COC(=O)C1=C(c2ccc(F)cc2OCc2ccccc2)C[C@@H]2CC[C@H]1N2C(=O)NC1CCN(Cc2ccccc2)CC1	none

Screening data from PubChem.
